The values that follow come from PubChem BioAssay (Tox21).

The nature of assay [1]: qHTS assay to test for compound auto fluorescence at 535 nm (green) in HEK293 cells (AID 720680).
The nature of assay [2]: qHTS assay to test for compound auto fluorescence at 460 nm (blue) in HEK293 cell free culture (AID 720681). In outline:
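Blue fluorescence (Ex 405/Em 460 nm, triamterene-equivalent) was read immediately after pin transfer of compound or DMSO into medium (DMEM, 10% FBS) without cells.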
(In qHTS, concentration-response curves come from the screen itself.)

Assay [3] in a line: qHTS assay to test for compound auto fluorescence at 535 nm (green) in HEK293 cell free culture (AID 720682). In outline:
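Compounds were pin-transferred into cell-free DMEM with 10% FBS, and green fluorescence was read at excitation 485 nm and emission 535 nm. Intensities were expressed as fluorescein-equivalent values.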

Assay [4] can be described thus: qHTS assay to test for compound auto fluorescence at 590 nm (red) in HEK293 cell free culture (AID 720683). In outline: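 Red-channel autofluorescence of compounds in culture medium (DMEM, 10% FBS), no cells, measured at 540/590 nm. Rose Bengal sodium is the reference fluorophore for equivalence.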
Assay [5] is described as follows: qHTS assay to test for compound auto fluorescence at 590 nm (red) in HepG2 cell free culture (AID 720684). In outline: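 Steps: dispense MEM/10% FBS medium, no cells; pin compound or DMSO vehicle; read red channel, Ex/Em 540/590 nm. Output given as Rose Bengal sodium equivalents.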
The nature of assay [6]: qHTS assay to test for compound auto fluorescence at 460 nm (blue) in HepG2 cell free culture (AID 720685). In outline:
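Compound (23 nL) or DMSO pinned into cell-free MEM with 10% FBS; blue fluorescence read at 405/460 nm excitation/emission, expressed as auto-fluorescence equivalency to triamterene.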

Assay [7] can be described thus: qHTS assay to test for compound auto fluorescence at 535 nm (green) in HepG2 cell free culture (AID 720686).
Assay [8] in a line: qHTS assay to test for compound auto fluorescence at 460 nm (blue) in HepG2 cells (AID 720687). In outline: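 Blue-channel autofluorescence (Ex/Em 405/460 nm, triamterene-equivalent) was measured after 1 hr compound exposure at 37 C, 5% CO2. Cells were HepG2, plated overnight at 37 C in MEM plus 10% FBS.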
The target in assay [9] is Glucocorticoid receptor (Homo sapiens) (UniProt P04150). Kind of assay: qHTS assay to identify small molecule agonists of the glucocorticoid receptor (GR) signaling pathway (AID 720691; active = well fitted activation curve with a large enough effect in the signal ratio in the repeat runs, not every such curve was filed as active; inconclusive = weak or mixed curves, or effect the other way; inactive = no such curve, though single readings can be large or run the other way; the % refers to the signal ratio; also: potency is read from the fitted curve at half-maximal effect). To be noted: GR-bla HeLa, beta-lactamase reporter ratio, 18 h; activation: at 62.4 µM (top of the series). In outline:
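Fluorescence intensity from LiveBLAzer B/G FRET substrate (2 h, room temperature) reports beta-lactamase expression driven by the glucocorticoid response element in GR-bla HeLa cells after 18 h compound exposure at 37 C.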

Assay [10] can be described thus: qHTS assay to identify small molecule antagonists of the glucocorticoid receptor (GR) signaling pathway - cell viability counter screen (AID 720693). Also: nearly all actives have a fitted effect of over 55% in size.
The nature of assay [11]: qHTS assay for identifying genotoxic compounds that show differential cytotoxicity against isogenic chicken DT40 cell lines with known DNA damage response pathways - wild type cell line (AID 743012). Also: nearly all actives have a fitted effect of over 60% in size. Also: potency is read from the fitted curve at half-maximal effect. In outline:
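Wild type DT40, 300 cells/well, ~0.5 h settle at 37 C/5% CO2; compounds in DMSO added by pintool; 40 h at 37 C/5% CO2; CellTiter-Glo, 30 min RT; luminescence.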

Assay [12] in a line: qHTS assay for identifying genotoxic compounds that show differential cytotoxicity against isogenic chicken DT40 cell lines with known DNA damage response pathways - Rev3 mutant cell line (AID 743014). Also: nearly all actives have a fitted effect of over 55% in size. Also: potency is read from the fitted curve at half-maximal effect.
Assay [13] is described as follows: qHTS assay to identify small molecule antagonists of the androgen receptor (AR) signaling pathway - cell viability counter screen (AID 743033; also: nearly all actives have a fitted effect of over 45% in size).
Assay [14] in a line: qHTS assay to identify small molecule antagonists of the androgen receptor (AR) signaling pathway using the MDA cell line - cell viability counter screen (AID 743041; also: nearly all actives have a fitted effect of over 45% in size). In outline:
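Cells were plated at 3,000 per well and left 5 h. Compounds in DMSO were then pinned in, followed by R1881. After 16 h at 37C, CellTiter-Fluor fluorescence gave viability.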

Assay [15] concerns the target Androgen receptor (Homo sapiens) (UniProt P10275). Kind of assay: qHTS assay to identify small molecule antagonists of the androgen receptor (AR) signaling pathway (AID 743035; active = well fitted inhibition curve with a large enough effect in the signal ratio in the repeat runs, not every such curve was filed as active; inconclusive = weak or mixed curves, or effect the other way; inactive = no such curve, though single readings can be large or run the other way; the % refers to the signal ratio). In outline: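 Fluorescence from a beta-lactamase FRET substrate (LiveBLAzer B/G, 2 h, room temperature) measured inhibition of R1881-stimulated signaling in GeneBLAzer AR-UAS-bla HEK293 cells exposed to compound for 16 h at 37C.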

The target is the same in assay [16]. Kind of assay: qHTS assay to identify small molecule agonists of the androgen receptor (AR) signaling pathway (AID 743036; active = well fitted activation curve with a large enough effect in the signal ratio in the repeat runs, with a control signal flat, not every such curve was filed as active; inconclusive = weak or mixed curves, or effect the other way; inactive = no such curve, though single readings can be large or run the other way; the % refers to the signal ratio; also: potency is read from the fitted curve at half-maximal effect). In outline:
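Activation was read as beta-lactamase FRET signal from LiveBLAzer B/G substrate, added for 2 h at room temperature. Before that, GeneBLAzer AR-UAS-bla GripTite (HEK293) cells had 16 h compound exposure at 37C.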

Assay [17] has the same target. Kind of assay: qHTS assay to identify small molecule agonists of the androgen receptor (AR) signaling pathway using the MDA cell line (AID 743040; also: nearly all actives have a fitted effect of over 20% in size; also: potency is read from the fitted curve at half-maximal effect). In outline: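 Cells plated, 5 h at 37C/0% CO2; compound or DMSO pinned; 16 h at 37C; ONE-Glo added; luminescence measured after 30 min at room temperature. Reporter line: MDA-kb2 with MMTV-luciferase responsive to AR and GR.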

For assay [18] the target is unchanged. Kind of assay: qHTS assay to identify small molecule antagonists of the androgen receptor (AR) signaling pathway using the MDA cell line (AID 743042; also: nearly all actives have a fitted effect of over 55% in size). In outline:
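Antagonist mode: compounds plus R1881 agonist added to MDA-kb2 AR-luc cells, incubated 16 h at 37C. Luciferase reporter luminescence quantified, with multiplexed CellTiter-Fluor readout for cell viability.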

Assay [19] in a line: qHTS assay for identifying genotoxic compounds that show differential cytotoxicity against isogenic chicken DT40 cell lines with known DNA damage response pathways - Rad54/Ku70 mutant cell line (AID 743015). Also: nearly all actives have a fitted effect of over 60% in size. Also: potency is read from the fitted curve at half-maximal effect.

SMILES strings stand for the structures. Activity calls are given as the source filed them. Unless noted, calls follow the shape of the dose curve; as a rule, active = well fitted curve in the direction sought with a large enough effect in the repeat runs; inconclusive = weak or mixed curves; inactive = no such curve, though single readings can be large; an effect the other way counts as inactive or inconclusive.

Chain of Glucocorticoid receptor (Homo sapiens) (P04150 whole entry, looked up): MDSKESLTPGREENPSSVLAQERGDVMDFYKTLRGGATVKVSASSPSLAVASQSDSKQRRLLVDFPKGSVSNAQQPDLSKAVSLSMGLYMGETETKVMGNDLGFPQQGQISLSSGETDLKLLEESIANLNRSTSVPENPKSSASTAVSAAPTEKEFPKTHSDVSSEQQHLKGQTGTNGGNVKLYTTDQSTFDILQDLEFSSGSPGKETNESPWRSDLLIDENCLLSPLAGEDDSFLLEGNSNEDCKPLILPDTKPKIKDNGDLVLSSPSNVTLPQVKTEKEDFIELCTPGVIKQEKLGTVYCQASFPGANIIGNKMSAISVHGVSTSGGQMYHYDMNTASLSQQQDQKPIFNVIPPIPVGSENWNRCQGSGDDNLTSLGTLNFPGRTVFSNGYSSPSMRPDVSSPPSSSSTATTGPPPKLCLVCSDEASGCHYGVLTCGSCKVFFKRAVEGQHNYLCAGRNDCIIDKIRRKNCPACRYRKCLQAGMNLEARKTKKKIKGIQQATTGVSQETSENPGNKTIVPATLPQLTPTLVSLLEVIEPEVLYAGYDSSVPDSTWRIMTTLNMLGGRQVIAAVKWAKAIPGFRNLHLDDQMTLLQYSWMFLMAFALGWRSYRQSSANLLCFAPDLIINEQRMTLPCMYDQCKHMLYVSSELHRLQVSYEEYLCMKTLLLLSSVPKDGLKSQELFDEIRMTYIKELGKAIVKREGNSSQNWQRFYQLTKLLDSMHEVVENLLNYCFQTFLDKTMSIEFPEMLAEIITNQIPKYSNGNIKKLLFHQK
Chain of Androgen receptor (Homo sapiens) (P10275 whole entry, looked up): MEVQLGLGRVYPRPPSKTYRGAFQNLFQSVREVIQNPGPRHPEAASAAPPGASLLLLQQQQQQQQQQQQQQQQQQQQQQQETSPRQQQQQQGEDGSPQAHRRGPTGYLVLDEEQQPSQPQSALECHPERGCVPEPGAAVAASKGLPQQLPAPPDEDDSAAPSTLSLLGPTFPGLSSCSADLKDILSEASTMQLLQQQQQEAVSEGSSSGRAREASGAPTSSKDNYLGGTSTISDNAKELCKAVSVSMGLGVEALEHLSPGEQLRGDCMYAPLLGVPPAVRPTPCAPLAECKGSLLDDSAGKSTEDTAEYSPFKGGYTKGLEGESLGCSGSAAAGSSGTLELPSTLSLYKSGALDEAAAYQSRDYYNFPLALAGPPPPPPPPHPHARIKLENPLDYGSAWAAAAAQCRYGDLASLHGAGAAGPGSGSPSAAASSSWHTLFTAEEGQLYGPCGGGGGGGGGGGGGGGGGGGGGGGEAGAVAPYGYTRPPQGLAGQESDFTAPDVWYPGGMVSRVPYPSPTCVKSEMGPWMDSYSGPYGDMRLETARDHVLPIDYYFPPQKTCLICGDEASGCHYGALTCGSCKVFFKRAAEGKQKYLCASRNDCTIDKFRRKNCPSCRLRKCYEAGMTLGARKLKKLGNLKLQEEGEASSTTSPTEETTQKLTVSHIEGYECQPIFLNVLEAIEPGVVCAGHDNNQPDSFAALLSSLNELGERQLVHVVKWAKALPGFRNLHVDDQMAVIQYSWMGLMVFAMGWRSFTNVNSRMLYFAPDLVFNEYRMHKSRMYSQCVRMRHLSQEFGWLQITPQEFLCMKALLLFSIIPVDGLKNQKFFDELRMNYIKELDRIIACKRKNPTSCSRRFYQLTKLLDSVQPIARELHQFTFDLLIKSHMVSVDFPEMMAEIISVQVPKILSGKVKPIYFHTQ

`Cc1ccccc1CNc1ncnc2c1ncn2[C@@H]1O[C@H](CO)[C@@H](O)[C@H]1O`: the Potency entry in assay [1], in [2], in [3], in [4], in [5] and in assay [7] was “inactive” each time. Further, the Potency result in assay [9], in assay [10], in [13] and in [14] was “inactive” in each case. The outcome in assay [6] and in assay [8] was inactive. Also, the values for the Potency in assay [11] and in [12] were 16800 nM (active) and 21100 nM (active), respectively.
In the case of `CC(=O)Nc1ccc(NC(=S)NC(=O)c2ccc(C(C)(C)C)cc2)cc1`, the Potency result in assay [1], in assay [2], in assay [3], in assay [4], in [5] and in assay [7] was “inactive” each time. Also, the Potency result in [9], in assay [10] and in [13] was “inactive” in each case. Further, the outcome in [6] and in assay [8] was inactive. Besides, the Potency in [11] and in assay [12] was 2660 nM (active) in each case.
`C[C@@H]1C[C@H]2C3C[C@H](F)C4=CC(=O)C=CC4(C)[C@@]3(F)[C@@H](O)CC2(C)[C@@]1(O)C(=O)COC(=O)C(C)(C)C` (stereo partly specified): the Potency entry in [1], in [2], in assay [3], in assay [4], in [5] and in assay [7] was “inactive” each time. Besides, the Potency entry in [10], in [13], in assay [15], in [14] and in assay [18] was “inactive” throughout. Further, the molecule was called inactive in [6] and in assay [8]. The figures for the Potency in assay [9], in [16] and in [17] were 6.7 nM [inconclusive] (active), 60.1 nM (active) and 4.7 nM (active), respectively.
Take `CC(=O)OCC(=O)[C@@]12OC3(CCCC3)O[C@@H]1C[C@H]1[C@@H]3CCC4=CC(=O)C=C[C@]4(C)[C@@]3(F)[C@@H](O)C[C@@]12C`: the Potency result in assay [1], in [2], in assay [3], in [4], in [5] and in assay [7] was “inactive” in each case. The Potency result in assay [10] and in assay [14] was “inactive” each time. Further, the outcome in assay [6] and in assay [8] was inactive. Also, the Potency in assay [9] was 19 nM (active).
On to `[O]=[Bi][O][Bi]=[O]`, for which the Potency entry in [1], in [2], in [3], in [4], in assay [5] and in assay [7] was “inactive” in each case. For the same molecule, the Potency entry in assay [9], in assay [10], in assay [11], in assay [12], in [19] and in [15] was “inactive” in each case. Further, the Potency result in assay [16], in [17], in assay [14] and in [18] was “inactive” each time. Also, the result in [6] and in assay [8] was inactive.
Consider `CC(=O)OCC(=O)[C@@]1(O)[C@H](C)C[C@H]2[C@@H]3C[C@H](F)C4=CC(=O)C=C[C@]4(C)[C@H]3[C@@H](O)C[C@@]21C`, for which the Potency result in assay [1], in assay [2], in [3], in [4], in assay [5] and in assay [7] was “inactive” in each case. Further, the Potency entry in assay [10], in assay [13], in assay [14] and in assay [18] was “inactive” each time. Besides, the result in assay [6] and in assay [8] was inactive. Also, the Potency in assay [9] is 26.8 nM [inconclusive] (active); in [16] it was 1340 nM (active); in [17], 29.8 nM (active).
Turning to `CCCCC(C)(O)C/C=C/[C@H]1[C@H](O)CC(=O)[C@@H]1CCCCCCC(=O)OC` (stereo partly specified), the Potency result in assay [1], in [2], in assay [3], in assay [4], in assay [5] and in [7] was “inactive” throughout. Moreover, the Potency result in [9], in [10], in [13] and in assay [14] was “inactive” throughout. Further, the molecule was classed as inactive in [6] and in assay [8]. Moreover, the figures for the Potency in [12] and in [19] were 1680 nM (active) and 1190 nM (active), respectively.
